These results are taken from PubChem BioAssay (EPA / NIEHS).

Read-out in experiment [1]: Macrophage colony-stimulating factor (MCSF), CSF1 (gene 1435)
As to the kind of experiment: BSK_hDFCGF_MCSF: BioMAP Diversity Plus: hDFCGF Assay for Macrophage colony-stimulating factor (MCSF) Biomarker Activity (AID 2283060). The note with it: primary human foreskin fibroblasts; actives raise or lower the signal. The procedure, abridged:
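fibroblasts (human foreskin, primary), 24 h post-dose; M-CSF by ELISA; bidirectional fit, DMSO = baseline.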

Experiment [2] in a line: BSK_hDFCGF_SRB: Viability Assessment in the BioMAP Diversity Plus: hDFCGF Assay (AID 2283061).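 Note: cells exposed to compound for 24 h before the read.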 As to conditions: primary human foreskin fibroblasts. The procedure, abridged:
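SRB-based viability read on primary human skin fibroblasts at 24 h: TCA fixation, 0.1% dye, 560 nm. Gain or loss of signal is fitted against the DMSO negative control.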

Read-out in experiment [3]: TIMP metallopeptidase inhibitor 1 (TIMP1), TIMP1 (gene 7076)
Nature of the experiment: BSK_hDFCGF_TIMP1: BioMAP Diversity Plus: hDFCGF Assay for TIMP metallopeptidase inhibitor 1 (TIMP1) Biomarker Activity (AID 2283062). The note with it: primary human foreskin fibroblasts; actives raise or lower the signal. In outline:
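Bidirectional curve fitting against DMSO baseline yielded this endpoint, based on ELISA detection of TIMP-1 in primary human foreskin fibroblasts exposed to compound for 24 h.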

Read-out in experiment [4]: Matrix Metallopeptidase 1 (MMP1), MMP1 (gene 4312)
As to the kind of experiment: BSK_hDFCGF_MMP1: BioMAP Diversity Plus: hDFCGF Assay for Matrix Metallopeptidase 1 (MMP1) Biomarker Activity (AID 2283064). The note with it: primary human foreskin fibroblasts; actives raise or lower the signal. The procedure, abridged:
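MMP1 levels quantified by ELISA 24 h after dosing human dermal fibroblast cultures, with parallel SRB total-protein staining for overt cytotoxicity. Data fitted in both directions against DMSO baseline.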

Read-out in experiment [5]: Vascular cell adhesion molecule 1 (VCAM1), VCAM1 (gene 7412)
Nature of the experiment: BSK_hDFCGF_VCAM1: BioMAP Diversity Plus: hDFCGF Assay for Vascular cell adhesion molecule 1 (VCAM1) Biomarker Activity (AID 2283065).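 For AC50: VCAM-1 protein level quantified by ELISA after 24 h chemical exposure.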 As to conditions: primary human foreskin fibroblasts; actives raise or lower the signal. The procedure, abridged:
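Measured after 24 h chemical treatment of primary human skin fibroblasts, VCAM-1 was detected by ELISA and concentration-response analysed in both directions versus DMSO vehicle.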

Read-out in experiment [6]: Plasminogen activator inhibitor-1 (PAI1), SERPINE1 (gene 5054)
Nature of the experiment: BSK_hDFCGF_PAI1: BioMAP Diversity Plus: hDFCGF Assay for Plasminogen activator inhibitor-1 (PAI1) Biomarker Activity (AID 2283066). As to conditions: primary human foreskin fibroblasts; actives raise or lower the signal. The procedure, abridged:
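Human skin fibroblast cultures receive chemical for 24 h before PAI-1 is measured by ELISA; signal changes are fitted bidirectionally against DMSO-treated wells.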

Read-out in experiment [7]: Interferon-gamma inducible Protein 10 (IP10), CXCL10 (gene 3627)
As to the kind of experiment: BSK_KF3CT_IP10: BioMAP Diversity Plus: KF3CT Assay for Interferon-gamma inducible Protein 10 (IP10) Biomarker Activity (AID 2283068). As to conditions: primary human keratinocytes with fibroblasts; actives raise or lower the signal. In outline: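 In a primary skin co-culture of keratinocytes and fibroblasts, IP-10 is quantified by ELISA at 24 h after dosing. SRB staining of parallel wells monitors overt toxicity. Curves are fitted both directions against DMSO.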

Experiment [8] in a line: BSK_KF3CT_SRB: Viability Assessment in the BioMAP Diversity Plus: KF3CT Assay (AID 2283069).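 Note: total protein by sulforhodamine B staining as a cytotoxicity measure; read 24 h after compound addition.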 The note with it: primary human keratinocytes with fibroblasts. The procedure, abridged: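 Cytotoxicity was gauged by SRB staining (0.1% SRB, 10% TCA fixation, 560 nm) of parallel cultures at 24 h. The cells were primary human skin keratinocytes co-cultured with fibroblasts, and activity was fitted in both directions against DMSO.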

Read-out in experiment [9]: Interleukin-1 alpha (IL1a), IL1A (gene 3552)
Nature of the experiment: BSK_KF3CT_IL1a: BioMAP Diversity Plus: KF3CT Assay for Interleukin-1 alpha (IL1a) Biomarker Activity (AID 2283070). The note with it: primary human keratinocytes with fibroblasts; actives raise or lower the signal. In outline: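 IL-1a was detected by ELISA 24 h after chemical treatment of a co-culture of human skin keratinocytes and foreskin fibroblasts. Gain or loss of signal was fitted against the DMSO baseline.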

Read-out in experiment [10]: TIMP metallopeptidase inhibitor 2 (TIMP2), TIMP2 (gene 7077)
As to the kind of experiment: BSK_KF3CT_TIMP2: BioMAP Diversity Plus: KF3CT Assay for TIMP metallopeptidase inhibitor 2 (TIMP2) Biomarker Activity (AID 2283071). The note with it: primary human keratinocytes with fibroblasts; actives raise or lower the signal. In outline: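 Measurements come from ELISA detection of TIMP-2 at 24 hours in a dosed human keratinocyte and foreskin fibroblast co-culture. DMSO serves as negative control and baseline.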

Read-out in experiment [11]: Transforming growth factor beta 1 (TGFb1), TGFB1 (gene 7040)
As to the kind of experiment: BSK_KF3CT_TGFb1: BioMAP Diversity Plus: KF3CT Assay for Transforming growth factor beta 1 (TGFb1) Biomarker Activity (AID 2283072). The note with it: primary human keratinocytes with fibroblasts; actives raise or lower the signal. The procedure, abridged: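 TGF-b1 ELISA on a 24 h dosed co-culture of human keratinocytes and foreskin fibroblasts; cytotoxicity tracked in parallel cultures by SRB staining.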

Read-out in experiment [12]: C-C motif chemokine 2 (Homo sapiens) (UniProt P13500)
Nature of the experiment: BSK_KF3CT_MCP1: BioMAP Diversity Plus: KF3CT Assay for Monocyte Chemoattractant Protein 1 (MCP1/CCL2) Biomarker Activity (AID 2283073). As to conditions: primary human keratinocytes with fibroblasts; actives raise or lower the signal. In outline: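 Biomarker MCP-1 is measured by ELISA in primary human keratinocytes co-cultured with foreskin fibroblasts, 24 h after chemical treatment; DMSO serves as the negative control and activity baseline.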

Read-out in experiment [13]: Matrix Metallopeptidase 9 (MMP9), MMP9 (gene 4318)
Nature of the experiment: BSK_KF3CT_MMP9: BioMAP Diversity Plus: KF3CT Assay for Matrix Metallopeptidase 9 (MMP9) Biomarker Activity (AID 2283074).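 For AC50: MMP9 protein level quantified by ELISA in the co-culture.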 The note with it: primary human keratinocytes with fibroblasts; actives raise or lower the signal. The procedure, abridged: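 MMP-9 quantified by ELISA after 24 h chemical treatment of primary human skin keratinocyte/fibroblast co-cultures; gain or loss fitted against DMSO, with parallel SRB staining (0.1% SRB, 560 nm) for overt cytotoxicity.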

Read-out in the next experiment: CD40, CD40 (gene 958)
Nature of the experiment: BSK_LPS_CD40: BioMAP Diversity Plus: LPS Assay for CD40 Biomarker Activity (AID 2283076). The note with it: primary human HUVEC with PBMC; actives raise or lower the signal. The procedure, abridged: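 Using a multiplexed primary human co-culture (umbilical vein endothelium plus PBMC), CD40 was read by ELISA 24 h after dosing, with cytotoxicity tracked by sulforhodamine B staining of parallel cultures and activity fitted bidirectionally versus DMSO.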

Read-out in experiment [14]: E-selectin (Homo sapiens) (UniProt P16581)
Nature of the experiment: BSK_LPS_Eselectin: BioMAP Diversity Plus: LPS Assay for Eselectin Biomarker Activity (AID 2283077). As to conditions: primary human HUVEC with PBMC; actives raise or lower the signal. The procedure, abridged: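 Dose chemical onto LPS-driven HUVEC/PBMC co-culture; after 24 h, run ELISA for E-selectin; fit up- and down-going responses relative to DMSO control.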

Read-out in experiment [15]: Interleukin-8 (IL8), CXCL8 (gene 3576)
As to the kind of experiment: BSK_LPS_IL8: BioMAP Diversity Plus: LPS Assay for Interleukin-8 (IL8) Biomarker Activity (AID 2283078). The note with it: primary human HUVEC with PBMC; actives raise or lower the signal. In outline: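 In this LPS system, chemical-treated human umbilical vein endothelium/PBMC co-cultures were harvested at 24 h for IL-8 ELISA.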

The nature of experiment [16]: BSK_LPS_SRB: Viability Assessment in the BioMAP Diversity Plus: LPS Assay (AID 2283079).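 Note: total protein by sulforhodamine B absorbance as a cytotoxicity measure; measured one day after compound addition; fitted in both directions against DMSO so loss or gain of signal counts.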 The note with it: primary human HUVEC with PBMC. In outline: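 Cytotoxicity endpoint in human endothelial–PBMC co-culture: 24 h exposure, then SRB (0.1%) staining, 560 nm read.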
Read-out in experiment [17]: Intercellular Adhesion Molecule 1 (ICAM1), ICAM1 (gene 3383)
As to the kind of experiment: BSK_KF3CT_ICAM1: BioMAP Diversity Plus: KF3CT Assay for Intercellular Adhesion Molecule 1 (ICAM1) Biomarker Activity (AID 2283067). The note with it: primary human keratinocytes with fibroblasts; actives raise or lower the signal. The procedure, abridged:
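Bidirectional curve fitting against a DMSO baseline was applied to ICAM-1 ELISA signal from primary human skin co-cultures harvested 24 h after treatment, with SRB staining of parallel wells for overt cytotoxicity.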

Read-out in experiment [18]: Monokine induced gamma interferon (MIG), CXCL9 (gene 4283)
Nature of the experiment: BSK_hDFCGF_MIG: BioMAP Diversity Plus: hDFCGF Assay for Monokine induced gamma interferon (MIG) Biomarker Activity (AID 2283063). The note with it: primary human foreskin fibroblasts; actives raise or lower the signal. In outline:
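Endpoint derived by bidirectional fitting relative to DMSO; MIG quantified via ELISA in primary human foreskin fibroblasts harvested 24 h after dosing.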

Several values for one entry are separate records, joined by “and”; a condition that tells them apart may be missing. Equal entries are not always repeated. A structure can be active in one record and inactive in another. Activity calls are given as the source filed them. Rule for the calls: active = hit-call score of the fitted dose curve at least 0.9, where 1 is the maximum; inactive = score below 0.9.

Sequence of E-selectin (Homo sapiens) (P16581 whole entry, looked up): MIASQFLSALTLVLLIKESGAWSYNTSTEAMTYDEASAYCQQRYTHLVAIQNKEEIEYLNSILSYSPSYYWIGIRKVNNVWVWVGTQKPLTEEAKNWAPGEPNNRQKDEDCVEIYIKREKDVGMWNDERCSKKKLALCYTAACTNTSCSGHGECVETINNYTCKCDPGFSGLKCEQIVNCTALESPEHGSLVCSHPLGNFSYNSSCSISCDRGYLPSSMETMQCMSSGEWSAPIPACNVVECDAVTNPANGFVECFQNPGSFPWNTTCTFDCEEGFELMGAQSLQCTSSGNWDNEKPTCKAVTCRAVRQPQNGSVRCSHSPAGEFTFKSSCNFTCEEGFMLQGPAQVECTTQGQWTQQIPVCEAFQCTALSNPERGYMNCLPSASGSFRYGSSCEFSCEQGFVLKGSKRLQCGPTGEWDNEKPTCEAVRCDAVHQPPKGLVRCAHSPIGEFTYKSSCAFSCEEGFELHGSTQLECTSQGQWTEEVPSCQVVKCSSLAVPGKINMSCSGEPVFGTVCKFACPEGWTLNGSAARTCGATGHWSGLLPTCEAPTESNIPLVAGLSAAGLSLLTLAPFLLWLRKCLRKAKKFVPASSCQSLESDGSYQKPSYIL

The AC50 is the concentration giving half of the maximal activity seen. Take `CCc1ccc(C(c2ccc(CC)cc2)C(Cl)Cl)cc1`: the AC50 was 26 µM (active) in [1]; 13.8 µM (active) in experiment [2]; 20 µM (active) in experiment [3]; 30.1 µM (active) in experiment [4]; 14.2 µM (active) in experiment [5]; 12.3 µM (active) in [6]. Also, the AC50 in [7] was 13.6 µM (active); in experiment [8], 29.2 µM (active); in experiment [9], 20 µM (active); in [10] it was 13 µM (active); in experiment [11], 20 µM (active); in experiment [12], 10.1 µM (active). Also, the AC50 is 11.9 µM (active) in [13]; 14.2 µM (active) with CD40, CD40 (gene 958); 25.1 µM (active) in experiment [16]. Also, the result in [14] and in experiment [15] was inactive.
As to `C=CC(F)(F)C(F)(F)C(F)(F)C(F)(F)C(F)(F)C(F)(F)C(F)(F)C(F)(F)F`, the result in experiment [1], in [2], in experiment [3], in experiment [4], in [5] and in [6] was inactive. The result in [17], in experiment [7], in [8], in [9], in experiment [10] and in experiment [12] was inactive. The outcome in experiment [13] is “inactive”; in the experiment with CD40, CD40 (gene 958), “inactive”; in experiment [14], “inactive”; in experiment [15], “inactive”; in [16] it was “inactive”.
`FC(F)(F)C(F)(F)C(F)(F)C(F)(F)C(F)(F)C(F)(F)C(F)(F)I`: the outcome in experiment [1], in [2], in [3], in experiment [4], in [5] and in [6] was inactive. The outcome in experiment [7], in experiment [8], in experiment [9], in [10], in experiment [12] and in experiment [13] was inactive. The outcome is “inactive” with CD40, CD40 (gene 958); “inactive” in experiment [14]; “inactive” in experiment [15]; “inactive” in [16]. In addition, in experiment [13], the AC50 was 0.244 µM (active).
Take `FC(F)(I)C(F)(F)C(F)(F)C(F)(F)I`: the AC50 was 51.1 µM (active) and 47.7 µM (active) and 58.5 µM (active) in experiment [1]; 46.3 µM (active) and 52.7 µM (active) and 54 µM (active) in [2]; 45.3 µM (active) and 46.7 µM (active) and 47.2 µM (active) in experiment [3]; 50.1 µM (active) and 46 µM (active) and 54.4 µM (active) in experiment [18]; 56.1 µM (active) and 47.6 µM (active) and 46.9 µM (active) in experiment [4]; 50.3 µM (active) and 57.2 µM (active) and 46.4 µM (active) in [5]. Also, the half-maximal activity concentration (AC50) was 45.1 µM (active) and 50.2 µM (active) and 44.9 µM (active) in experiment [6]; 52.2 µM (active) and 58.4 µM (active) and 56.6 µM (active) in experiment [7]; 52.6 µM (active) and 51.1 µM (active) and 58.7 µM (active) in [8]; 53.2 µM (active) and 47.2 µM (active) and 47.7 µM (active) in experiment [9]; 54.2 µM (active) and 46.7 µM (active) and 53.1 µM (active) in experiment [10]; 50.9 µM (active) and 46.8 µM (active) and 48.7 µM (active) in experiment [12]. Further, in [13], the concentration at half-maximal activity (AC50) is 52 µM (active) and 51.2 µM (active) and 45.8 µM (active). Also, the outcome is “inactive” in the experiment with CD40, CD40 (gene 958); “inactive” in [14]; “inactive” in experiment [15]; “inactive” in experiment [16].
